HepG2 viability: counter-screen for TGF-b inhibitors: cytotoxicity in HepG2 cells | HepG2 CAGA-GFP viability, ATP luminescence, 18 h | Potency, µM (titrated, usually from 46.1 µM), for inactives: at the highest dose activity change, negative = cytotoxicity, usual class: cytotoxic | hit rate 0.76% among 410,000; note: potency is the fitted concentration of half-maximal effect
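HepG2 CAGA-GFP cells (1000/well, DMEM with 1% FBS) received compound, then TGF-beta at 500 pg/mL final, and were incubated 18 hours at 37 degrees C. Viability was read by CellTiter-Glo luminescence. Media-only wells were set as complete cell-killing and DMSO as no toxicity.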
DT40 TDP1 no CPT: qHTS for Inhibitors of human tyrosyl-DNA phosphodiesterase 1 (TDP1): qHTS in cells in absence of CPT; DT40 Tdp1-/- hTDP1 cells, no CPT, ATP luminescence, 48 h; hit rate 15% among 420,000; Potency, µM (titrated, usually from 46.2 µM), without a hit: at the highest dose activity change, negative = growth inhibition, actives largely listed as inhibitors; note: potency is the fitted concentration of half-maximal effect; % is set by controls: 0 for no effect and ±100 for the full control effect; nearly all actives have a fitted effect of over 55% in size
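Seeded 400 DT40-hTDP1 cells/well (vehicle DMSO, no 20 nM CPT); pinned compounds; ≥48 hr at 37 °C; CellTiter-Glo luminescence as viability measure.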
TDP1 inh: TDP1 (human) enzyme inhibition; hit rate 0.28% among 350,000; recombinant TDP1, AlphaScreen DNA substrate cleavage; Potency, µM (highest dose often 130 µM), inactives show top-dose activity change, negative = inhibition, most hits filed as inhibitors; Q9NUW8; note: potency is the fitted concentration of half-maximal effect; % is set by controls: 0 for no effect and ±100 for the full control effect; nearly all actives have a fitted effect of over 40% in size
Target sequence (Q9NUW8 whole entry, looked up): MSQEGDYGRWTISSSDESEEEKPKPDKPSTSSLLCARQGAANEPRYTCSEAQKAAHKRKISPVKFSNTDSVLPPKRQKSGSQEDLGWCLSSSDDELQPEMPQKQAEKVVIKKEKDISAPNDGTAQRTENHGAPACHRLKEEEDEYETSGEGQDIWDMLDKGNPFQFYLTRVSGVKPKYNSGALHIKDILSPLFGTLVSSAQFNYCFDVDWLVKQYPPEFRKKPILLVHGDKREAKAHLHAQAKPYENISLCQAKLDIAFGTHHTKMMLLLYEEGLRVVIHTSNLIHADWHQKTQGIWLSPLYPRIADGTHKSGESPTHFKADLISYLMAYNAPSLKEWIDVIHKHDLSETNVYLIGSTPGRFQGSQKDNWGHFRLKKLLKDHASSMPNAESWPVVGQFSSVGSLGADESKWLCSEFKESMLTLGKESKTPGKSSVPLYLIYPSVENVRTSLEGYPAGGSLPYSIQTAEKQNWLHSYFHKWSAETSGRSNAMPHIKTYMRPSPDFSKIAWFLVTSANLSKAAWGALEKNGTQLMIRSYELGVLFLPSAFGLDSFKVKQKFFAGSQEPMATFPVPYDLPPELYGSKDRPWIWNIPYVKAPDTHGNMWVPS
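Compounds were preincubated with Tdp1 (1 nM final) for 15 min at room temperature before substrate (15 nM final) started a 5 min reaction; beads (10 ug/ml final) were then added for 10 min before AlphaScreen detection.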
IL-1B inflam inh: inhibitors of inflammasome signaling (IL-1 beta secretion). THP-1 LPS/ATP IL-1B secretion, AlphaLISA, 16 h; active compounds read low. hit rate 4.7% among 360,000. activity change, % at 57.5 µM; in the data active = activity change below about -50%; inconclusive = mostly about -30% to -49%; note: % is set by controls: 0 for no effect and ±100 for the full control effect
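THP-1 cells pretreated 1 hr with compounds (up to 57.5 uM final), then stimulated with LPS (250 ng/mL final) plus ATP (1.25 mM final); secreted IL-1B measured by AlphaLISA after 16 hr, decreased signal indicating inhibition.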
TDP1 cell CPT: growth inhibition of DT40 Tdp1-/-;hTDP1 cells with camptothecin (screen for TDP1 inhibitors); hit rate 12% among 420,000; AID 686979; chicken DT40 Tdp1-/-;hTDP1 cells + 20 nM CPT, ATP luminescence, 48 h; Potency, µM (doses to about 46.2 µM), inactives show at the highest dose activity change, negative = growth inhibition, actives largely listed as inhibitors; note: potency is the fitted concentration of half-maximal effect; % is set by controls: 0 for no effect and ±100 for the full control effect; nearly all actives have a fitted effect of over 55% in size
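Chicken DT40 Tdp1-/- cells stably complemented with human TDP1 were seeded at 400 cells/well in medium containing 20 nM camptothecin, exposed to pin-transferred compounds, and grown at 37 °C for at least 48 hr. Viability was read as ATP luminescence.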
TGFb SMAD3 inh: TGF-b pathway inhibition; hit rate 1.2% among 410,000; Potency, µM (series often up to 46.1 µM), for inactives: top-dose activity, negative = inhibition, most hits filed as inhibitors; HepG2 CAGA-GFP TGF-b/SMAD3 reporter, GFP fluorescence, 18 h; TGF-beta stimulated, 500 pg/mL final; note: potency is the fitted concentration of half-maximal effect; % is set by controls: 0 for no effect and ±100 for the full control effect; nearly all actives have a fitted effect of over 65% in size
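HEPG2 CAGA-GFP cells (1000/well, DMEM with 1% FBS) were pre-incubated 2 h at 37 degrees C, given compound by pin tool, then stimulated with TGF-beta at 500 pg/mL final for 18 h before per-cell GFP fluorescence imaging.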
Starred values were filed as active, the others as inactive; [ ] = another dose, or the depositor's remark. Shown are actives, neighbours in structure and some others; about 18% of the full set was active somewhere. Unless noted, calls come from the whole dose curve; as a rule, active = well fitted curve in the direction sought with a large enough effect; inconclusive = small, poorly fitted or top-dose-only effect, or another doubt; inactive = no such curve, though single readings can be large; an effect the other way counts as inactive or inconclusive.

What do the screens show for `O=C(NCC(c1cccnc1)N1CCN(c2ccccc2)CC1)c1ccco1` (stereo not drawn)?
HepG2 viability: -40%; DT40 TDP1 no CPT: -4%; IL-1B inflam inh: 19; TDP1 cell CPT: -6%; TGFb SMAD3 inh: -25%

How did CC(C)c1ccc(/C=N/NC(=O)c2cccc(Cl)c2)cc1 do in these assays?
HepG2 viability: -10%; DT40 TDP1 no CPT: 5.8µM*; TDP1 inh: 5%; IL-1B inflam inh: -15; TDP1 cell CPT: 10µM*; TGFb SMAD3 inh: -22%

How did Nc1ccc2c(=O)[nH][nH]c(=O)c2c1 do in these assays?
HepG2 viability: -1%; DT40 TDP1 no CPT: -20%; IL-1B inflam inh: -10; TDP1 cell CPT: -19%; TGFb SMAD3 inh: 0%

What do the screens show for `CCOc1ccc(NC(=O)CCSc2ccc(C)cc2)cc1`?
HepG2 viability: 22%; DT40 TDP1 no CPT: 16µM*; TDP1 inh: 1%; IL-1B inflam inh: 0; TDP1 cell CPT: inconclusive; TGFb SMAD3 inh: -8%

What do the screens show for `CC(=O)C1=CCC(c2ccccc2)N(S(=O)(=O)c2ccccc2C)C1` (stereo not drawn)?
HepG2 viability: 2%; DT40 TDP1 no CPT: 21µM*; IL-1B inflam inh: 9; TDP1 cell CPT: inconclusive; TGFb SMAD3 inh: -22%

How did O=C(NCCc1ccccc1)c1ccc(CSc2nc3ccncc3n2Cc2ccccc2F)cc1 do in these assays?
HepG2 viability: -19%; DT40 TDP1 no CPT: inconclusive; TDP1 inh: 8%; TDP1 cell CPT: 15µM*; TGFb SMAD3 inh: 7.1µM*

Results for CCN1CCN(S(=O)(=O)Cc2ccccc2Cl)CC1 ?
HepG2 viability: -7%; DT40 TDP1 no CPT: 13%; TDP1 inh: 0%; IL-1B inflam inh: -18; TDP1 cell CPT: -18%; TGFb SMAD3 inh: 18%

Results for CCCCOC(=O)c1ccc(NC(=O)COC(=O)C2CC2C)cc1 (stereo not drawn) ?
HepG2 viability: 14%; DT40 TDP1 no CPT: inconclusive; IL-1B inflam inh: 17; TDP1 cell CPT: -27%; TGFb SMAD3 inh: -13%

How did NC(=O)C1=C(N=C2CCCCC2)CCCC1 do in these assays?
HepG2 viability: -7%; DT40 TDP1 no CPT: -20%; IL-1B inflam inh: 3; TDP1 cell CPT: -11%; TGFb SMAD3 inh: 17%

What do the screens show for `CCc1cccc(NC(=O)C2CCN(S(=O)(=O)c3cccc(-c4noc(C)n4)c3)CC2)c1`?
HepG2 viability: -5%; DT40 TDP1 no CPT: 21µM*; TDP1 inh: 2%; TDP1 cell CPT: inconclusive; TGFb SMAD3 inh: inconclusive

What do the screens show for `CCN(CC)CCOc1c(Br)ccc2c1sc1nc3n(c(=O)c12)CCC3`?
HepG2 viability: -76%; DT40 TDP1 no CPT: 21µM*; IL-1B inflam inh: -64*; TDP1 cell CPT: inconclusive; TGFb SMAD3 inh: -11%

What do the screens show for `COc1ccc(CCn2c(=O)c3cccnc3n(CC(=O)Nc3c(C)cccc3C)c2=O)cc1OC`?
HepG2 viability: 4%; DT40 TDP1 no CPT: -24%; TDP1 inh: 5%; TDP1 cell CPT: 14%; TGFb SMAD3 inh: 2%

How did CCOC(=O)COc1ccc(Br)cc1/C=C\c1[nH]c(=O)[nH]c(=O)c1[N+](=O)[O-] do in these assays?
HepG2 viability: -85%; DT40 TDP1 no CPT: 23µM*; TDP1 inh: -1%; IL-1B inflam inh: inactive; TDP1 cell CPT: 23µM*; TGFb SMAD3 inh: inconclusive

Results for COC(=O)[C@@]12C[C@@H](CC(=O)NCc3cccc(C(F)(F)F)c3)C(=O)N(Cc3cccc4ccccc34)C1=CCC(C)(C)C2 ?
DT40 TDP1 no CPT: 16µM*; IL-1B inflam inh: 0; TDP1 cell CPT: 16µM*

How did CCOc1ccc2[nH]c(=O)c(CN(CC3COCCO3)C(=O)C3CC3)cc2c1 (stereo not drawn) do in these assays?
HepG2 viability: -20%; DT40 TDP1 no CPT: -9%; TDP1 inh: 2%; IL-1B inflam inh: -5; TDP1 cell CPT: -22%; TGFb SMAD3 inh: -5%

What do the screens show for `N#Cc1ccc(CSc2nnc(-c3c[nH]c4ccccc34)n2-c2ccccc2)cc1`?
HepG2 viability: -15%; DT40 TDP1 no CPT: 23µM*; TDP1 inh: 7%; IL-1B inflam inh: -67*; TDP1 cell CPT: inconclusive; TGFb SMAD3 inh: -17%

How did CCOC(=O)c1ccc(N2C(=O)c3[nH]nc(-c4ccccc4)c3C2c2cccs2)cc1 (stereo not drawn) do in these assays?
HepG2 viability: -46%; DT40 TDP1 no CPT: 21µM*; TDP1 inh: 2%; TDP1 cell CPT: 23µM*; TGFb SMAD3 inh: 7.1µM*

Results for COc1ccc(C2=NS(=O)(=O)N(C)C(C(=O)N3CCCCC3C)=C2)cc1 (stereo not drawn) ?
HepG2 viability: -22%; DT40 TDP1 no CPT: inconclusive; IL-1B inflam inh: 5; TDP1 cell CPT: inconclusive; TGFb SMAD3 inh: -8%

Results for C#CC[N+](C)(C)CC#Cc1ccc(Cl)cc1 ?
HepG2 viability: -4%; DT40 TDP1 no CPT: -29%; TDP1 inh: -2%; IL-1B inflam inh: -67*; TDP1 cell CPT: -11%; TGFb SMAD3 inh: 1%

What do the screens show for `CC(=O)Nc1ccc(S(=O)(=O)NCCC(=O)OC(C)C(=O)NC2(C#N)CCCCC2)cc1` (stereo not drawn)?
HepG2 viability: -22%; DT40 TDP1 no CPT: -16%; TDP1 inh: -1%[56.1 µM]; IL-1B inflam inh: -6; TDP1 cell CPT: 2%; TGFb SMAD3 inh: -2%

Results for CCN1CCC(N(Cc2ccc3c(c2)OCO3)C(=O)Nc2ccc(Br)c(C)c2)CC1 ?
HepG2 viability: -95%; DT40 TDP1 no CPT: 16µM*; TDP1 inh: -1%; TDP1 cell CPT: inconclusive; TGFb SMAD3 inh: inconclusive

How did Cc1ccc(C2CCN(C(=O)c3cnn(-c4cccc(Cl)c4)c3C3CCN(C(=O)OC(C)(C)C)CC3)C2)cc1 (stereo not drawn) do in these assays?
HepG2 viability: -19%; DT40 TDP1 no CPT: 7.3µM*; TDP1 inh: 1%; TDP1 cell CPT: 13µM*; TGFb SMAD3 inh: -22%

What do the screens show for `CCCCn1c(CNC(=O)C23CC4CC(CC(C4)C2)C3)nnc1SC(C)CC` (stereo not drawn)?
HepG2 viability: -6%; DT40 TDP1 no CPT: 21µM*; TDP1 inh: 3%; IL-1B inflam inh: -16; TDP1 cell CPT: 23µM*; TGFb SMAD3 inh: inconclusive

What do the screens show for `O=C(/C=C/c1ccc(Cl)cc1)N(Cc1cccs1)C1CCS(=O)(=O)C1` (stereo not drawn)?
HepG2 viability: -1%; DT40 TDP1 no CPT: inconclusive; IL-1B inflam inh: -9; TDP1 cell CPT: inconclusive; TGFb SMAD3 inh: -19%

How did COc1ccccc1N1CCN(C2CCN(S(=O)(=O)c3ccc4ccccc4c3)CC2)CC1 do in these assays?
HepG2 viability: -24%; DT40 TDP1 no CPT: inconclusive; TDP1 inh: 6%; IL-1B inflam inh: -62*; TDP1 cell CPT: inconclusive; TGFb SMAD3 inh: -24%

High-throughput results from PubChem BioAssay.
